Measurements from article PMC7862700, “An all-to-all approach to the identification of sequence-specific readers for epigenetic DNA modifications on cytosine”.

Key:
Assay in all cases: DAPPL (digital affinity profiling via proximity ligation, sequencing); 10 mM Tris-HCl pH 7.5, 50 mM NaCl, 1 mM DTT, 4% glycerol, room temperature, 30 min; GST-TFs on glutathione beads, 16-mer random dsDNA library, 0.1% formaldehyde crosslink after washing; high values mean tight binding
FLI1 = target: T1, FLI1 (Homo sapiens, UniProt Q01543 1-452); conditions: protein: recombinant; tags: N-terminal GST; dsDNA, one strand shown
T1 sequence: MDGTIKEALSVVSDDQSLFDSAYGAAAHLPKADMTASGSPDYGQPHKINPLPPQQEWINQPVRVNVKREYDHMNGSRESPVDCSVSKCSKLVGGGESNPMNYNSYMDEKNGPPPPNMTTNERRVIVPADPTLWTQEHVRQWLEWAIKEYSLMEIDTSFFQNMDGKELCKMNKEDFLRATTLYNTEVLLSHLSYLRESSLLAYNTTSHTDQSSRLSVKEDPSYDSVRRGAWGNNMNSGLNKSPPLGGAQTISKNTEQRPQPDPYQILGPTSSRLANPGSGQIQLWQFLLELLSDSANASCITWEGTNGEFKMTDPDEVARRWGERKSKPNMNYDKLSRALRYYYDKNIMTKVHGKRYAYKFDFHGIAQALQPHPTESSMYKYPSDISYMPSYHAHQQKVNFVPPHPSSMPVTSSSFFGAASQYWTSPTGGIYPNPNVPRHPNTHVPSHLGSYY
In short: (§1)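 The binding signal reported is, for every hexamer, its read frequency for a factor over its read frequency for the tag-only sample. Reads came from pools of yeast-expressed, GST-fused human transcription factors on glutathione beads, barcoded with DNA and mixed with that sample, which were incubated with 200 nmole of a random double-stranded 16-mer DNA library in Tris/NaCl/DTT/glycerol buffer at room temperature for 30 min. After washing, the pools were crosslinked with 0.1% formaldehyde, proximity-ligated with BsaI/T4 ligase for 1 h at 37 °C, PCR-amplified and sequenced on an Illumina NextSeq500.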

ELK1 = target: T2, ELK1 (Homo sapiens, UniProt P19419 1-428); conditions: protein: recombinant; tags: N-terminal GST; dsDNA, one strand shown
T2 sequence: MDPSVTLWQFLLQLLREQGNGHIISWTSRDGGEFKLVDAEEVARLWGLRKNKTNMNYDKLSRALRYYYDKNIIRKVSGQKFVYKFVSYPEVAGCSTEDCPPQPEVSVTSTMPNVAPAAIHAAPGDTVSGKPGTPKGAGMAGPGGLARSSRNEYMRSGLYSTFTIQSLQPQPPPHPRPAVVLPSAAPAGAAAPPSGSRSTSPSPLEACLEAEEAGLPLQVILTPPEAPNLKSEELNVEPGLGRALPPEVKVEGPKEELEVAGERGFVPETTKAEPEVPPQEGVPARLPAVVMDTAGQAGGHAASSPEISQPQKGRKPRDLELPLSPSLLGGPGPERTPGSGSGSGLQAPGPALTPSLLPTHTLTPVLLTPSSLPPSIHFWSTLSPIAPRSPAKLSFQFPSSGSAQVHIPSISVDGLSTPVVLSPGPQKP
In short: as §1

GABPA = target: T3, GABPA (Homo sapiens, UniProt Q06546 1-454); conditions: protein: recombinant; tags: N-terminal GST; dsDNA, one strand shown
T3 sequence: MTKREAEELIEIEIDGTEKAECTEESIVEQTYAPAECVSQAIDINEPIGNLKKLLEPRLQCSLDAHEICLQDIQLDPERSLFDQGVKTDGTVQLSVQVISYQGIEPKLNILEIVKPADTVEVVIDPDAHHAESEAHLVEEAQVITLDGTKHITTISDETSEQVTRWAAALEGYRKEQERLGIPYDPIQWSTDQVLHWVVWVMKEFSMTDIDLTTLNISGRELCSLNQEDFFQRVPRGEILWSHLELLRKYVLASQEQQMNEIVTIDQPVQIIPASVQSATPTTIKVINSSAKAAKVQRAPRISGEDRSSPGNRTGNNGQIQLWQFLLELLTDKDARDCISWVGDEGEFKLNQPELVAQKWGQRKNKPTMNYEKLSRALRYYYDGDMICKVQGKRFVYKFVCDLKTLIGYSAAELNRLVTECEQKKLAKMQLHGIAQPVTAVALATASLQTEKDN
In short: as §1

ERG = target: T4, ERG (Homo sapiens, UniProt P11308 1-479); conditions: protein: recombinant; tags: N-terminal GST; dsDNA, one strand shown
T4 sequence: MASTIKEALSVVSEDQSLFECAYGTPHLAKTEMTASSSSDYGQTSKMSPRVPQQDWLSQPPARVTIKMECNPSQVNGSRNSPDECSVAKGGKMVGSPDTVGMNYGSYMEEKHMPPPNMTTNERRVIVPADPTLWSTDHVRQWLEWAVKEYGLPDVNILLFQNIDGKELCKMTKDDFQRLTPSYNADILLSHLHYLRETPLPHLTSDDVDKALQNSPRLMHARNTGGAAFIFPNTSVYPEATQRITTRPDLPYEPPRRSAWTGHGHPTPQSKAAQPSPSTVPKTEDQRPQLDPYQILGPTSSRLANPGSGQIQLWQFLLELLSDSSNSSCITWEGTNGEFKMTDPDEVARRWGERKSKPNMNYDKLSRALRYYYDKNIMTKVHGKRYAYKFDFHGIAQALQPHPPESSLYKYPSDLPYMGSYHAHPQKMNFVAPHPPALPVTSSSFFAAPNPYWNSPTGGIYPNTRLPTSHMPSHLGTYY
In short: as §1

ELF1 = ELF1 (Homo sapiens, UniProt P32519 1-619); conditions: protein: recombinant; tags: N-terminal GST; dsDNA, one strand shown
Sequence of ELF1 (P32519 whole entry): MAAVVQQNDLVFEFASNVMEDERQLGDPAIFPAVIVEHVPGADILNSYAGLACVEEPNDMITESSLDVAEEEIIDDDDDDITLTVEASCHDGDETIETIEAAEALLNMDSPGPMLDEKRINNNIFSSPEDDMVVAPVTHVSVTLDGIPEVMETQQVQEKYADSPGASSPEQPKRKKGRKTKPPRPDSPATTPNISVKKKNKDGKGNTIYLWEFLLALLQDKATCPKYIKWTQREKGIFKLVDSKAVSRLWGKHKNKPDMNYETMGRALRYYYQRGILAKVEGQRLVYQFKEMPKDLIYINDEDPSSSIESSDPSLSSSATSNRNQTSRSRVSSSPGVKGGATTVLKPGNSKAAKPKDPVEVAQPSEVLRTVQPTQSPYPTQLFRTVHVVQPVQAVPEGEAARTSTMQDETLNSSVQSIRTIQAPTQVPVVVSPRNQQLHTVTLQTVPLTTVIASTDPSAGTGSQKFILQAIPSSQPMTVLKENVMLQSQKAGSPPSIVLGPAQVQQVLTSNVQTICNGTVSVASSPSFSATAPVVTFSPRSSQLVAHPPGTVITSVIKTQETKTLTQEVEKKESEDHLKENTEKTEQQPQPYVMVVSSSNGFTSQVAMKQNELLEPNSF
In short: as §1

EHF = target: T5, EHF (Homo sapiens, UniProt Q9NZC4 1-300); conditions: protein: recombinant; tags: N-terminal GST; dsDNA, one strand shown
T5 sequence: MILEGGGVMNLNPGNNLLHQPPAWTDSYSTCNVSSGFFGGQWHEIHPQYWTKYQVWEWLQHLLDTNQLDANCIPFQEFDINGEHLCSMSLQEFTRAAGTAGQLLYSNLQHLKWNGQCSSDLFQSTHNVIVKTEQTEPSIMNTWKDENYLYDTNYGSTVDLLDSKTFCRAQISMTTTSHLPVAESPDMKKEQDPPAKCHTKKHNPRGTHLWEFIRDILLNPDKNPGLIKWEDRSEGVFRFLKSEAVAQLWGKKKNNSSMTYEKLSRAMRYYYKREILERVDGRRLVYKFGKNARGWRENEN
In short: as §1

SPI1 = SPI1 (Homo sapiens, UniProt P17947 1-270); conditions: protein: recombinant; tags: N-terminal GST; dsDNA, one strand shown
In short: as §1

SPIB = SPIB (Homo sapiens, UniProt Q01892 1-262); conditions: protein: recombinant; tags: N-terminal GST; dsDNA, one strand shown
Sequence of SPIB (Q01892 whole entry): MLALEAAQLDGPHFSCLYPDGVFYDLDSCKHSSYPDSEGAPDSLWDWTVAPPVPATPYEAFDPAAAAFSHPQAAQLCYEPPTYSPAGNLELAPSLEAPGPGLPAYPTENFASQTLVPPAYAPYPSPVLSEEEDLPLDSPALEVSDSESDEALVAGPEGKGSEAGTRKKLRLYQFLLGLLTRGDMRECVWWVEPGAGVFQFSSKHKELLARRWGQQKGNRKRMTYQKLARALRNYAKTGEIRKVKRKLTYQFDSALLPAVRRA
In short: as §1

ELK3 = target: T6, ELK3 (Homo sapiens, UniProt P41970 1-407); conditions: protein: recombinant; tags: N-terminal GST; dsDNA, one strand shown
T6 sequence: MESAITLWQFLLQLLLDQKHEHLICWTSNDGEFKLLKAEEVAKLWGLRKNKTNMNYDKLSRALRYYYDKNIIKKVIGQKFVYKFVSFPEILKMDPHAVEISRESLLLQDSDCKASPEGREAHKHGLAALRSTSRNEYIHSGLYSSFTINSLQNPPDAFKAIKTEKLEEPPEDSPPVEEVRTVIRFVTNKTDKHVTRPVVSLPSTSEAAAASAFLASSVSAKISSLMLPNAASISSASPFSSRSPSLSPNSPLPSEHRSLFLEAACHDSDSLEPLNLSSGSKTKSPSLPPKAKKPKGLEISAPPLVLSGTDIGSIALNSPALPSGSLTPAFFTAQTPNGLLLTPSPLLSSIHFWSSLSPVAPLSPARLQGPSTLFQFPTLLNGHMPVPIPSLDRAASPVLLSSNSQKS
In short: as §1

FEV = target: T7, FEV (Homo sapiens, UniProt Q99581 1-238); conditions: protein: recombinant; tags: N-terminal GST; dsDNA, one strand shown
T7 sequence: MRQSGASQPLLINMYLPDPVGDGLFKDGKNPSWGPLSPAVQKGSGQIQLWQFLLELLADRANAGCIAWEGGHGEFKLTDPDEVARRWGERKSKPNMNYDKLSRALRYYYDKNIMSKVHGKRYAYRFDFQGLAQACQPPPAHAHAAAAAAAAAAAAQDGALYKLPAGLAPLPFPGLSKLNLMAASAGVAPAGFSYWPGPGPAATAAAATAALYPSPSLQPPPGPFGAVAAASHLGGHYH
In short: as §1

ETV5 = ETV5 (Homo sapiens, UniProt P41161 1-510); conditions: protein: recombinant; tags: N-terminal GST; dsDNA, one strand shown
Sequence of ETV5 (P41161 whole entry): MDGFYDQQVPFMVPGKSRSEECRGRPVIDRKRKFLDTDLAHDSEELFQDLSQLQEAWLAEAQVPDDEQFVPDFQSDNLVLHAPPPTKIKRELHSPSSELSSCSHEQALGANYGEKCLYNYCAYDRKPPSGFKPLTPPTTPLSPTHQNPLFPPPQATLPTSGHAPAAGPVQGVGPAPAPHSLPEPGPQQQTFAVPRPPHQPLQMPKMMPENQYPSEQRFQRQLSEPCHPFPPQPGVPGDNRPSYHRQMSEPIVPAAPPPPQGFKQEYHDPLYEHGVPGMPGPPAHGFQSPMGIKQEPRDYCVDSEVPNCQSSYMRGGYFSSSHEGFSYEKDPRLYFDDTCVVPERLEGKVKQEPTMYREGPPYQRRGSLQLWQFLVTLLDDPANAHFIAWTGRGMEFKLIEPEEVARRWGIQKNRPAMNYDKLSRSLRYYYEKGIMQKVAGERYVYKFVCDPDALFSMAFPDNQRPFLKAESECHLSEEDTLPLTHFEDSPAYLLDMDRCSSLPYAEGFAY
In short: as §1

HSF1 = HSF1 (Homo sapiens, UniProt Q00613 1-529); conditions: protein: recombinant; tags: N-terminal GST; chain copies: 3; dsDNA, one strand shown
Sequence of HSF1 (Q00613 whole entry): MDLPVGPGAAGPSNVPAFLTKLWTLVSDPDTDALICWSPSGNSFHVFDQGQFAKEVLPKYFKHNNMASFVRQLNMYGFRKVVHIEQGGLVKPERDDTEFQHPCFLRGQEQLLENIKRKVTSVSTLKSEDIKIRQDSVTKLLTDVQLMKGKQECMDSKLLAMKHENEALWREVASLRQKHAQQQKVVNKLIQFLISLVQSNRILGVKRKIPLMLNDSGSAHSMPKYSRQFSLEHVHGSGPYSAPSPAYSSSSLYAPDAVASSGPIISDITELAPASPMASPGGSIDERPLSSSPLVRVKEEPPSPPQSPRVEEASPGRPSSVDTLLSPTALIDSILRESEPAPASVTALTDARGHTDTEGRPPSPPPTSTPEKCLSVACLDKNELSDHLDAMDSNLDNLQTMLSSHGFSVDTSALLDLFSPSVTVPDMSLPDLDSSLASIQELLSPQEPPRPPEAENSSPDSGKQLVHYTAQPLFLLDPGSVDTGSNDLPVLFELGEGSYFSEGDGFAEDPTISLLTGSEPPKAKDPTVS
In short: as §1

ELF4 = ELF4 (Homo sapiens, UniProt Q99607 1-663); conditions: protein: recombinant; tags: N-terminal GST; dsDNA, one strand shown
Sequence of ELF4 (Q99607 whole entry): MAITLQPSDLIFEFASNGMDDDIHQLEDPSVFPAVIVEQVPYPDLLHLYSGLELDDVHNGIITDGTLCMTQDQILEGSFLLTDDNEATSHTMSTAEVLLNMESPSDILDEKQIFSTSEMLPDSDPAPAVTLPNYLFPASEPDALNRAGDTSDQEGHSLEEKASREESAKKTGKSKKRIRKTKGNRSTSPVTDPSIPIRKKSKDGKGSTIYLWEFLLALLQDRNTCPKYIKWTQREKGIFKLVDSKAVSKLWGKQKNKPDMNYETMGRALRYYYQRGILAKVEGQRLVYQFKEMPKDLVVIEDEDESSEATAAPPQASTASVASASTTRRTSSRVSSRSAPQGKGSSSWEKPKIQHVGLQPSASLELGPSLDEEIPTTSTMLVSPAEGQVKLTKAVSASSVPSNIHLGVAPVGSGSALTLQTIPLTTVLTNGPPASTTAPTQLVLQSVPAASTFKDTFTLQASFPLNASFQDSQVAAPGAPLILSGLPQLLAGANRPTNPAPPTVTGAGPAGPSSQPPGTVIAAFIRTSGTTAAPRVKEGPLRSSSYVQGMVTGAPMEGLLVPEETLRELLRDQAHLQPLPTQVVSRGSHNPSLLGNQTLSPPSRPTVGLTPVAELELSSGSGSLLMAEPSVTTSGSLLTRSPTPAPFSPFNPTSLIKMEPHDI
In short: as §1

ELK4 = target: T8, ELK4 (Homo sapiens, UniProt P28324-2 1-405); conditions: protein: recombinant; tags: N-terminal GST; dsDNA, one strand shown
T8 sequence: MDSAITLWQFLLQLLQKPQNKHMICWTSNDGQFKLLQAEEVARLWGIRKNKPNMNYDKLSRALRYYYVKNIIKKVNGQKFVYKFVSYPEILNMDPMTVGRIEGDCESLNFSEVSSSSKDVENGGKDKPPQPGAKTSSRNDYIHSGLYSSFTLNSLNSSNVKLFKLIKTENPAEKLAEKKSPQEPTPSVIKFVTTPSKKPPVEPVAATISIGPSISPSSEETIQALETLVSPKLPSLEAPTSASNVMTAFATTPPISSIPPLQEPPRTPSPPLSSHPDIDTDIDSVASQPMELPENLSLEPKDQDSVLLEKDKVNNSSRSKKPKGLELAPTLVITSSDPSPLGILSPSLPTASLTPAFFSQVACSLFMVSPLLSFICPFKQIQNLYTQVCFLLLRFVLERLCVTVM
In short: as §1

ELF3 = target: T9, ELF3 (Homo sapiens, UniProt P78545 1-371); conditions: protein: recombinant; tags: N-terminal GST; dsDNA, one strand shown
T9 sequence: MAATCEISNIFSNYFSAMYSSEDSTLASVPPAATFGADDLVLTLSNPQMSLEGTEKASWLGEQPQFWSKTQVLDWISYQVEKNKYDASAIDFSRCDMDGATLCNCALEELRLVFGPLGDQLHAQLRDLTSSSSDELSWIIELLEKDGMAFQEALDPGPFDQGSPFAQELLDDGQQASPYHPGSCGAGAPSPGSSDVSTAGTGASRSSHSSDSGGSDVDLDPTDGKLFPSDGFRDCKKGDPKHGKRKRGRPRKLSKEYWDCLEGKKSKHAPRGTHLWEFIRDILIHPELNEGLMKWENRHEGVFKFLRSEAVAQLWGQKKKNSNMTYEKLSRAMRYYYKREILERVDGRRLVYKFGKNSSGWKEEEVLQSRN
In short: as §1

CRX = CRX (Homo sapiens, UniProt O43186 1-299); conditions: protein: recombinant; tags: N-terminal GST; dsDNA, one strand shown
Sequence of CRX (O43186 whole entry): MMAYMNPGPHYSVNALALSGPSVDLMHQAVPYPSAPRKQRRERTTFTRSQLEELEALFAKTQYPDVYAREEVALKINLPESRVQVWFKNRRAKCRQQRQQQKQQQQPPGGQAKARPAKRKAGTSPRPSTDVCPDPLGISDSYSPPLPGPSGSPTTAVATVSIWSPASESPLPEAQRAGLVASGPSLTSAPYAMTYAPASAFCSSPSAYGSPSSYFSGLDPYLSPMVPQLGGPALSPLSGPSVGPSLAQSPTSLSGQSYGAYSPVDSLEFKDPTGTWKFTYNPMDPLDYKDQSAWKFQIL
In short: as §1

ETV1 = ETV1 (Homo sapiens, UniProt P50549 1-477); conditions: protein: recombinant; tags: N-terminal GST; dsDNA, one strand shown
Sequence of ETV1 (P50549 whole entry): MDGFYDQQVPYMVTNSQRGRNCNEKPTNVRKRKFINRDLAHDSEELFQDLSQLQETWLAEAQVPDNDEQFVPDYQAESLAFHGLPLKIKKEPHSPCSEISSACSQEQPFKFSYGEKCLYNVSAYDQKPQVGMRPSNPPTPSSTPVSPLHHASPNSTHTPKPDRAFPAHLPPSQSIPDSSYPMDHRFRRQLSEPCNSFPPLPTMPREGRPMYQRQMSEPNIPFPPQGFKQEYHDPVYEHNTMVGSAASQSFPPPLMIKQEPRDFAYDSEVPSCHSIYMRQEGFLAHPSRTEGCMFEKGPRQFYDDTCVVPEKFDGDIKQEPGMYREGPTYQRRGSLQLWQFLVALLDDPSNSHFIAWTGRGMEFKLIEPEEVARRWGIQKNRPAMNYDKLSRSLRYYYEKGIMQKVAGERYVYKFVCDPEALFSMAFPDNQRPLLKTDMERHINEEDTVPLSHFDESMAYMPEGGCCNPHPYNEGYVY
In short: as §1

ETV2 = target: T10, ETV2 (Homo sapiens, UniProt O00321 1-342); conditions: protein: recombinant; tags: N-terminal GST; dsDNA, one strand shown
T10 sequence: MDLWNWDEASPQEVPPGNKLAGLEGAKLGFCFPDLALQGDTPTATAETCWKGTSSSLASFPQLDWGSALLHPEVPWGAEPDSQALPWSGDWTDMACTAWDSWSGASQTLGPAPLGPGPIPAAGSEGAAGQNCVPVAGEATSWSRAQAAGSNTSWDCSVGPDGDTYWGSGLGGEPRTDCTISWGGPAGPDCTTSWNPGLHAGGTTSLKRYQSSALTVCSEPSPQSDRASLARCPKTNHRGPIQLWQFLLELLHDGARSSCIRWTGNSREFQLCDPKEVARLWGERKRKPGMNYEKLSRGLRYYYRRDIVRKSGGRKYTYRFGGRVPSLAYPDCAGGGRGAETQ
In short: as §1

Sequence | binding signal (FLI1) | binding signal (ELK1) | binding signal (GABPA) | binding signal (ERG) | binding signal (ELF1) | binding signal (EHF) | binding signal (SPI1) | binding signal (SPIB) | binding signal (ELK3) | binding signal (FEV) | binding signal (ETV5) | binding signal (HSF1) | binding signal (ELF4) | binding signal (ELK4) | binding signal (ELF3) | binding signal (CRX) | binding signal (ETV1) | binding signal (ETV2)
ATCGCT | 1.09 fold enrichment (6-mer frequency, TF over GST control) | 1.09 fold enrichment (6-mer frequency, TF over GST control) | 1.09 fold enrichment (6-mer frequency, TF over GST control) | 1.01 fold enrichment (6-mer frequency, TF over GST control) | 1.04 fold enrichment (6-mer frequency, TF over GST control) | 1.08 fold enrichment (6-mer frequency, TF over GST control) | 1.02 fold enrichment (6-mer frequency, TF over GST control) | 1.14 fold enrichment (6-mer frequency, TF over GST control) | 1.1 fold enrichment (6-mer frequency, TF over GST control) | 1.06 fold enrichment (6-mer frequency, TF over GST control) | 1.07 fold enrichment (6-mer frequency, TF over GST control) | 1.08 fold enrichment (6-mer frequency, TF over GST control) | 1.15 fold enrichment (6-mer frequency, TF over GST control) | 1.06 fold enrichment (6-mer frequency, TF over GST control) | 1.05 fold enrichment (6-mer frequency, TF over GST control) | 1.19 fold enrichment (6-mer frequency, TF over GST control) | 1.08 fold enrichment (6-mer frequency, TF over GST control) | 
AGATAA | 1.09 fold enrichment (6-mer frequency, TF over GST control) | 1.07 fold enrichment (6-mer frequency, TF over GST control) | 1.09 fold enrichment (6-mer frequency, TF over GST control) |  | 1.01 fold enrichment (6-mer frequency, TF over GST control) | 1.03 fold enrichment (6-mer frequency, TF over GST control) | 1.01 fold enrichment (6-mer frequency, TF over GST control) | 1.12 fold enrichment (6-mer frequency, TF over GST control) |  | 1.01 fold enrichment (6-mer frequency, TF over GST control) | 1.01 fold enrichment (6-mer frequency, TF over GST control) | 1.68 fold enrichment (6-mer frequency, TF over GST control) | 1.09 fold enrichment (6-mer frequency, TF over GST control) | 1.08 fold enrichment (6-mer frequency, TF over GST control) |  | 2 fold enrichment (6-mer frequency, TF over GST control) | 1.04 fold enrichment (6-mer frequency, TF over GST control) | 1.17 fold enrichment (6-mer frequency, TF over GST control)
